The record followed here is PubChem BioAssay (Tox21).

Inconclusive results are not listed. A call without a number means that no potency is given here. Active and inactive are the calls of the source. The call rests on the fitted dose curve.
Potency means the concentration at half of the fitted maximal effect.

The test system of this assay is estrogen-related receptor alpha (ERRalpha) with PGC-1alpha coactivator, human. Description: qHTS assay to identify small molecule antagonists of the estrogen related receptor signaling pathway with the pleiotropic PPARgamma coactivator (PGC) (AID 1224821). Further: nearly all actives have a fitted effect of over 50% in size. As to conditions: ERR/PGC reporter cell line, luciferase, antagonist mode; series mostly up to 46.1 µM. From the text: National Center for Advancing Translational Sciences [NCATS]
NIH Chemical Genomics Center [NCGC]
U.S. Environmental Protection Agency [EPA]
National Institutes of Environmental Health Sciences [NIEHS]
National Toxicology Program [NTP]
U.S. Food and Drug Administration [FDA]
Estrogen related receptors (ERRs), the first orphan nuclear receptors discovered, play an important role in the control of cellular energy metabolism. ERRs are required for high-energy production in response to the environmental challenges. The pleiotropic PPARgamma coactivator (PGC) is a major partner of ERR and a key regulator in energy homeostasis. Together they have been implicated in the etiology of metabolic disorders such as Type 2 diabetes and metabolic syndrome. ERR-alpha was also identified as an adverse marker for breast cancer progression; ERR-alpha-positive tumors have a poor prognosis. To screen and to identify environmental compounds that perturb the ERR and PGC/ERR signaling pathways could provide valuable information for potential therapeutic or preventive measures in the treatment of metabolic disease. For identifying PGC/ERR antagonists, PGC/ERR cell line (provided by NTP) has been used to screen LOPAC library.
Tox21 Assay Protocol Summary:
The PGC/ERR cells were dispensed at 2,000 cells/5 ul/well in 1536-well white plates using a Multidrop dispenser. After the assay plates were incubated at a 37 C/5% CO2 incubator for 6 hours, 23 nL of compounds dissolved in DMSO, positive and negative controls or DMSO only was transferred to the assay plate by a pin tool. The plates were incubated at 37 C for 18 hours. 4 ul/well of One-Glo reagent was added into the assay plates using a Flying Reagent Dispenser. After 30 min incubation at room temperature, the luminescence intensity in the plates was measured using a ViewLux plate reader.
In the case of `COc1cc2nc(N3CCCN(C)CC3)nc(NC3CCN(Cc4ccccc4)CC3)c2cc1OC`, the Potency is 28.7 µM (active).
As for `Cc1cc2c(cc1Cl)N(C(=O)Nc1ccc(Oc3cccnc3C)nc1)CC2`, the Potency was 12.8 µM (active).
For `CCSC(=N)N`, the Potency result was “inactive”.
The same measure for `NCCCCC(=O)O`: “inactive”.
The same measure for `Cc1cc(NC2CCCCC2)nc(-n2nc(C)cc2C)n1`: 0.694 µM (active); for `COc1cc(NS(C)(=O)=O)ccc1Nc1c2ccccc2nc2ccccc12`: “inactive”.
Consider `CCCCCCCC/C=C\CCCCCCCC(=O)NCCc1ccc(O)c(O)c1`, for which the Potency entry was “inactive”.
For `Nc1ccc2c3c(cccc13)C(=O)NC2=O`, the Potency entry was “inactive”.
In the case of `Nc1nc(N)c2nc(CNc3ccc(C(=O)NC(CCC(=O)O)C(=O)O)cc3)cnc2n1` (stereo not given), the Potency was 0.0619 µM (active).
`CC(=O)/C=C1\C(=O)N(C)c2ccccc21`: the Potency is 28.7 µM (active).
Consider `C[C@H](Cc1ccc(O)c(O)c1)[C@@H](C)Cc1ccc(O)c(O)c1`, for which the Potency result was “inactive”.
As to `CC[N+](CC)(CC)CC(=O)Nc1c(C)cccc1C`, the Potency result is “inactive”.
Consider `CCC(=O)N1CCN(C(=O)c2ccccc2)CC1`, for which the Potency result was “inactive”.
For the compound `CN1CCN(c2nc3cc(C(F)(F)F)ccc3n3cccc23)CC1`, the Potency entry was “inactive”.
Consider `Nc1ncnc2c1nc(Sc1ccc(Cl)cc1)n2[C@H]1OC2COP(=O)(O)O[C@@H]2C1O` (stereo not given in full), for which the Potency result was “inactive”.
The same measure for `COc1ccc(-c2cc3ncc(C)n3c(Nc3ncccc3C(N)=O)n2)cc1OC`: 2.37 µM (active); for `CC1CNCCN1S(=O)(=O)c1cccc2cnccc12` (stereo not given): “inactive”; for `COc1cccc(OC)c1OCCNCC1COc2ccccc2O1` (stereo not given): “inactive”.
The figure for `N#CC(=C(\N)Sc1ccccc1N)/C(C#N)=C(/N)Sc1ccccc1N` is 9.81 µM (active).
On to `O=C(O)C1CCNCC1`, for which the Potency entry was “inactive”.
Take `O=C1NC(c2cccc([N+](=O)[O-])c2)=CCN1c1ccccc1O`: the Potency result was “inactive”.
`CCN(CC)CCNC(=O)c1ccc(NS(C)(=O)=O)cc1`: the Potency result is “inactive”.
The same measure for `Nc1nc2ccc(Cl)cc2c2nc(-c3ccco3)nn12`: “inactive”; for `C=CC[C@H](N)C(=O)O`: “inactive”.
The same measure for `C[C@H](O)C(=O)C1=Nc2c(nc(N)[nH]c2=O)NC1`: “inactive”.
The same measure for `N[C@H]1CONC1=O`: “inactive”; for `COc1ccc(/C=C/c2nc(NCCCN(C)C)c3ccccc3n2)cc1`: 23.7 µM (active).
For the compound `Fc1cccc(/C=N/N=C/c2cccc(F)c2)c1`, the Potency entry is “inactive”.
Turning to `C=CCNc1ncnc2ccc(Br)cc12`, the Potency is 10.2 µM (active).
On to `O=C(N[C@@H](Cc1ccccc1)C(=O)CCl)OCc1ccccc1`, for which the Potency is 16.8 µM (active).
As for `CCCCCCCCCCCCCCCCCCN(CCCCCCCCCCCCCCCCCC)CCCN(CCO)CCO`, the Potency entry is “inactive”.
The entry for `COc1cc2c(CCNC(C)=O)c[nH]c2cc1Cl` is “inactive”; for `NC(C(=O)N[C@@H]1C(=O)N2C(C(=O)O)=C(Cl)CS[C@H]12)c1ccccc1` (stereo not given in full) it is “inactive”; for `CCN1/C(=C/C(C)=O)Sc2ccc(OC)cc21` it is 5.11 µM (active).
As for `CCCCCCCCCCC(C)(C)C(=O)Nc1c(OC)cc(OC)cc1OC`, the Potency result was “inactive”.
With `CCCCCC(O)CCCC(=O)O` (stereo not given), the Potency result was “inactive”.
`COc1cc2c(CCNC(C)=O)c[nH]c2cc1O`: the Potency entry is “inactive”.
Turning to `N#Cc1cc([N+](=O)[O-])c2sc(C(N)=O)[n+]([O-])c2c1`, the Potency entry is “inactive”.
Regarding `OC[C@H]1O[C@@H](n2cnc3cncnc32)[C@H](O)[C@@H]1O`, the Potency was 15 µM (active).
As for `NCC1OC(OC2C(O)[C@@H](OC3C(O)C(N)CC(N)C3OC3OC(CO)C(O)C(O)C3N)O[C@@H]2CO)C(N)C(O)C1O` (stereo not given in full), the Potency result is “inactive”.
